Measured values: PubChem BioAssay AID2366 (The Scripps Research Institute Molecular Screening Center, 2010)

Assay: PME-1 inhibitor potency by in-gel ABPP, dose response, selectivity assay for PME-1 inhibitor project, cell lysate, mouse brain cytosol, FP-rhodamine (AID 2366)
Details: gel-based ABPP;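 active = compounds picked for the later follow-up tests because of their potency and selectivity; inactive = compounds skipped in follow-up as weaker or less selective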

IC50, inactive:
N#C/C(=C\c1cccn1S(=O)(=O)c1cccc([N+](=O)[O-])c1)S(=O)(=O)c1ccc(F)cc1 > 50 µM, CS(=O)(=O)/C(C#N)=C/c1cccn1S(=O)(=O)c1ccccc1 > 50 µM, CS(=O)(=O)/C(C#N)=C/c1cccn1S(=O)(=O)c1ccc([N+](=O)[O-])cc1 > 50 µM, CC(C)(C)S(=O)(=O)/C(C#N)=C/c1cccn1S(=O)(=O)c1ccccc1 > 50 µM, N#C/C(=C\c1cccn1S(=O)(=O)c1cccc(C#N)c1)S(=O)(=O)c1ccc(F)cc1 > 50 µM
